RXFP1 agonist: activates the human relaxin receptor RXFP1 | HEK293T-RXFP1 cAMP TR-FRET, 30 min; response scale: percent of porcine relaxin response, buffer zero | Potency, µM (top dose mostly 57.5 µM), for the others: top-dose activation, most hits filed as activators | Q9HBX9 | 370,000 compounds, 0.3% hits; active = well fitted activation curve with a large enough effect; inconclusive = small, poorly fitted or top-dose-only effect; note: potency is the fitted concentration of half-maximal effect; % is set by controls: 0 for no effect and ±100 for the full control effect; nearly all actives have a fitted effect of over 60% in size
Target sequence (Q9HBX9 whole entry, looked up): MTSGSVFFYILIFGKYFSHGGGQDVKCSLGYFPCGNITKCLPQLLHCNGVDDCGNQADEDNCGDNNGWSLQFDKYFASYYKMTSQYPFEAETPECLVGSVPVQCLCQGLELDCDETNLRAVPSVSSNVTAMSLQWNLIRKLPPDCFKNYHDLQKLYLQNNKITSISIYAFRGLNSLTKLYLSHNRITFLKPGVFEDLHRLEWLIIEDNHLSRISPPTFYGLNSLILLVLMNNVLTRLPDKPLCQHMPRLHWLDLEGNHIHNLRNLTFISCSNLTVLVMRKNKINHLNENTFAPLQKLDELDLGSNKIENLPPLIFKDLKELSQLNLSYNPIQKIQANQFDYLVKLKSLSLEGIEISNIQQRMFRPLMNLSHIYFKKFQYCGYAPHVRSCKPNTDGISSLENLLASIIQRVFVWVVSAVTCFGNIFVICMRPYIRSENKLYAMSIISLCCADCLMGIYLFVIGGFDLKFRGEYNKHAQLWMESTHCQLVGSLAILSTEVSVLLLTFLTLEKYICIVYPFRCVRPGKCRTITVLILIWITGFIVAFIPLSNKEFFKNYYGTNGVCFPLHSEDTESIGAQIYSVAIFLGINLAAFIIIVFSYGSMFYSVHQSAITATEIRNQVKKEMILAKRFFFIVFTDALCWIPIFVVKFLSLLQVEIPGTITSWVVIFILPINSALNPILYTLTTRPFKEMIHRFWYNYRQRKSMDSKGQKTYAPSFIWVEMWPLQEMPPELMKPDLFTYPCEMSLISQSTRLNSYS
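HEK293 cells stably expressing RXFP1, treated 30 min at 37C with compounds plus PDE4 inhibitor Ro 20174; cAMP measured by HTRF TR-FRET. Normalized to buffer and 29 nM porcine relaxin; EC50 by Hill fit.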
gsp ag: activates gsp, the McCune-Albright syndrome mutation | gsp mutant cells, cAMP HTRF, 30 min | AID 624287 | Potency, µM (series often up to 76.9 µM), for inactives: at the top dose activation (cAMP increase), most hits filed as activators | 340,000 compounds, 0.13% hits; active = well fitted activation curve with a large enough effect; inconclusive = small, poorly fitted or top-dose-only effect, or another doubt; inactive = no such curve, though single readings can be large or run the other way; cell line not stated here;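 note: phosphodiesterase inhibitor Ro 20-1724 added with compounds to block cAMP breakdown; potency is the fitted concentration of half-maximal effect; nearly all actives have a fitted effect of over 60% in size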
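Cells in DMEM/10% FBS with G418 were pretreated with compounds in DMSO plus […] (300 uM stock) for 30 min at 37C. cAMP was measured by HTRF (cAMP-d2 plus anti-cAMP antibody-K) after 30 min at room temperature.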
gsp antagonist: gsp mutant antagonism; gsp-mutant cells, cAMP HTRF, 30 min; Potency, µM (series often up to 76.9 µM), without a hit: at the top dose activity change, negative = inhibition, actives largely listed as inhibitors; 340,000 compounds, 0.4% hits; AID 624288; calls by dose curve; cell line not stated here;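 note: intracellular cAMP measured with PDE inhibitor Ro 20-1724 present during compound exposure; potency is the fitted concentration of half-maximal effect; % is set by controls: 0 for no effect and ±100 for the full control effect; nearly all actives have a fitted effect of over 65% in size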
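HTRF cAMP read-out (cAMP-d2 plus anti-cAMP antibody-K in lysis buffer, 30 min RT). Before lysis, cells are exposed to compounds with […] for 30 min at 37C in DPBS containing Ca/Mg, BSA and Tween 20.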
RXFP1 antag: antagonists of human relaxin receptor RXFP1; Q9HBX9; HEK293-RXFP1, relaxin-stimulated cAMP HTRF, 30 min; stronger effect = lower value; activity change, negative = inhibition, % at 57.5 µM; 350,000 compounds, 0.59% hits; AID 1259400;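 active = activity change of -60% or lower, but not beyond a set lower limit; inconclusive = change between -60% and -40%, or beyond the set limit; inactive = change above -40%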; note: % is set by controls: 0 for no effect and ±100 for the full control effect
pAkt inh: inhibitors of Akt phosphorylation. Neuro2A IGF-stimulated pAkt S473 HTRF, 20 min; stronger effect = lower value. activity change, % for hits at 50 µM. 360,000 compounds, 0.32% hits; in the data active = activity change below about -80%; inconclusive = mostly about -51% to -80%; note: % is set by controls: 0 for no effect and ±100 for the full control effect
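Neuro2A cells (4,500/well, DMEM with 0.5% FBS) were treated with compound at a single 50 µM final concentration, stimulated with 6 nM IGF for 20 min at 37 °C, and lysed. Phospho-Akt Ser473 was read by HTRF as 665/615 ratio ×10^4.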
Active calls of the source: *; i = inactive; ? = inconclusive; · = no result shown; [ ] = dose if it differs, or a comment. A selection: hits, their analogues and other compounds. The true share with any hit is near 1.2%.

SMILES	RXFP1 agonist	gsp ag	gsp antagonist	RXFP1 antag	pAkt inh
COc1ccc(-c2nn3c(COc4ccccc4)nnc3s2)cc1OC	-3%	7%	15%	3	-117%*
O=C(C1=C(O)C(=O)N(CCc2ccccc2)C1c1cccnc1)c1ccco1 (centres undefined)	?	?	2%	18	i
Brc1ccc(-c2csc(N3CCCCC3)n2)cc1	1%	·	·	·	·
O=C(Cn1nc(C(F)(F)F)c2c1CCCC2)Nc1ccc(Br)cc1	3%	·	·	-28	·
COc1ccc(CNC(=O)Cn2c(SCC(=O)Nc3ccc(OC)cc3)nc3ccccc32)cc1	1%	·	·	-9	·
O=C(O)c1ccc(NC(=S)NC(=O)C(c2ccccc2)c2ccccc2)cc1	2%	?	?	-28	i
CSc1ncc(Cl)c(C(=O)Nc2nnc(SC/C=C/c3ccccc3)s2)n1	-1%	?	35µM*	-32	i
Cc1ccc(N(C(=O)c2snc(C(N)=O)c2N)C(C(=O)NCC2CCCO2)c2ccc(C)o2)c(C)c1 (centres undefined)	2%	1%[15.4 µM]	-20%	-63*	i
Cc1ccc2nc(-c3cc(NC(=O)/C=C/c4ccccc4)ccc3Cl)oc2c1	0%	·	·	-16	·
O=C(CCN1C(=O)/C(=C\c2ccccc2)SC1=S)NNC(=O)c1ccncc1	-3%	-8%	-16%	-10	i
COc1cccc(NC(=O)Cn2c(=O)n(CCc3ccccc3)c(=O)c3c4c(sc32)CN(C(C)=O)CC4)c1	-1%	·	·	·	·
COCCNC(=O)c1ccc(Cn2c(=S)[nH]c3cc4c(cc3c2=O)OCO4)cc1	3%	-5%	-1%	-104*	i
COc1ccc(CCNS(=O)(=O)c2ccc(N3CCCC3=O)cc2)cc1	·	-15%	-5%	2	i
O=C(c1ccc(F)cc1)N1c2nc(-c3ccco3)nn2C2(CCCCC2)[C@@H]2CCCC[C@@H]21	3%	·	·	-71*	·
CN(C/C=C/c1ccccc1)Cc1cccc2ccccc12	0%	·	-13%	-69*	i
COc1cc(NS(=O)(=O)c2ccc(NC(C)=O)cc2)nc(OC)n1	-2%	0%	2%	-1	i
CN(CC(=O)Nc1nc2ccccc2s1)S(=O)(=O)c1ccc(Cl)cc1	0%	-7%	32µM*	-18	i
O=C(NCc1ccccc1)c1c2c(nc3ccccc13)C(=O)N(C1CCCCC1)C2	-3%	·	·	-28	·
COc1ccc(NC(=S)NC(=O)/C=C/c2ccco2)c(OC)c1	1%	-6%	?	-81*	i
CC1C(=NO)C(C)C(c2ccccc2)NC1c1ccccc1 (centres undefined)	0%	-8%	5%	-5	i
Cc1n[nH]c(C)c1S(=O)(=O)N(CC(=O)NCc1ccccc1Cl)c1ccc(C(C)C)cc1	-1%	·	·	·	·
CCN(CC)S(=O)(=O)c1ccc2c(c1)N(CC(=O)NCc1ccccc1)C(=O)C1CCCCN21 (centres undefined)	1%	·	·	-8	·
COC(=O)c1cc(NS(=O)(=O)c2ccc(N3CCCCC3)c([N+](=O)[O-])c2)cc(C(=O)OC)c1	3%	-52%	-11%	2	-98%*
CS(=O)(=O)NCCSCc1ccc(Cl)cc1	0%	1%	-10%	5	-108%*
COc1cc(OC)c(NC(=O)C2=C(C)C(=O)OC23CCCCC3)cc1Cl	-3%	·	·	6	·
SMILES	RXFP1 agonist	gsp ag	gsp antagonist	RXFP1 antag	pAkt inh
O=C(CN1C(=O)c2ccccc2S1(=O)=O)NC(Nc1ccccc1F)C(Cl)(Cl)Cl (centres undefined)	3%	-18%	-24%	-105*	i
O=C(Nc1nncs1)C1c2ccccc2Oc2ccccc21	2%	0%	1%	10	-102%*
O=C(c1ccc(F)cc1F)N1CCN(c2ncccn2)CC1	1%	?	10%	-5	i
CCOC(=O)c1nnc(-c2ccccc2)nc1Oc1ccc(Cl)cc1	2%	?	1%	1	-119%*
COc1ccc(-n2c(=S)[nH]c3cc(C(=O)Nc4ccc(F)cc4)ccc3c2=O)c(OC)c1	3%	5%	40µM*	?	i
CCOC(=O)C1=C(CN2CCN(c3cc(C)ccc3C)CC2)NC(=O)NC1c1ccc(Cl)cc1 (centres undefined)	0%	·	·	-21	·
CCn1c(=O)n(CC)c2cc(S(=O)(=O)Nc3ccccc3C)c(C)cc21	-1%	-48%	-5%	14	-89%*
CCOc1ccc(-c2nnc(SCC(=O)NC3CCCCC3)nc2-c2ccc(OCC)c(OC)c2)cc1OC	2%	·	·	-34	·
COc1cc(S(=O)(=O)NC2CCCCC2)ccc1Cl	-2%	-8%	3%	-8	-119%*
CCN1C(=O)/C(=C\C(=O)c2cccs2)c2cc(Br)ccc21	2%	-20%	-4%	-66*	i
COc1ccccc1-c1nnc(SCC(=O)NC2CC2)n1C	2%	-57%	4%	-1	i
CN(C)c1ccc(C(C(=O)NC2CCCC2)N(Cc2cccnc2)C(=O)c2snc(C(N)=O)c2N)cc1 (centres undefined)	2%	-4%[15.4 µM]	-30%	1	i
O=C(Nc1ccccc1-c1nc2ccccc2s1)c1ccco1	20%	25µM*	24%	-2	i
Cc1c(CN(C)C(=O)c2cc(-c3ccccc3)nc3ccc(Br)cc23)cnn1C	16µM*	·	·	·	·
COc1ccccc1CNC(=O)CSc1ccc(-c2sc(-c3ccccc3)nc2C)nn1	0%	·	·	-16	·
CC(C)C(Cl)=NOC(=O)Nc1ccc(S(N)(=O)=O)cc1	·	12%	11%	-73*	i
CN1CCc2c(sc(NC(=O)CS(=O)(=O)c3ccccc3)c2C(N)=O)C1	0%	0%[15.4 µM]	?	-63*	i
Cc1nc2c(-c3ccccc3)c(C)[nH]n2c(=O)c1Cc1ccc(Br)cc1	3%	·	·	-22	·
Cc1ccc(-c2nn(-c3ccccc3)cc2/C=C2\SC(=S)N(CC(=O)O)C2=O)cc1	0%	-33%	?	8	i
CCN1C(=O)C2(C(C(=O)c3ccc(C)o3)=C(O)C(=O)N2CCCN2CCOCC2)c2ccccc21 (centres undefined)	15%	9%	3%	8	i
CC1CCN(C(=S)NC(=O)c2ccccc2)CC1	0%	7%	10%	-12	-111%*
CCCCCCc1nc2c(=O)[nH]c3ccccc3c2o1	11%	-5%	12%	-14	-87%*
N#Cc1nc(-c2ccccc2F)oc1NC1CCCCC1	5%	8%	-16%	-60*	i
Cc1ccc(S(=O)(=O)c2ccc([N+](=O)[O-])o2)cc1	·	-13%	-5%	-60*	i
COc1ccc(CNC(=O)c2cc3c(=O)[nH]c4ccccc4c3n2C)c(OC)c1	1%	·	·	2	·
N#Cc1c(C(F)(F)F)cc(-c2cccc(Cl)c2)[nH]c1=O	3%	4%	35µM*	-13	i
O=C(C1CC1)N1CCc2cc(Br)cc(S(=O)(=O)NC3CCCCC3)c21	1%	11%	-16%	-12	-119%*

Screens deposited in PubChem BioAssay by National Center for Advancing Translational Sciences (NCATS).
